# Most compounds without a hit are left out; they make up all but 18% or so of the library.
# DT40 TDP1 CPT: qHTS for Inhibitors of human tyrosyl-DNA phosphodiesterase 1 (TDP1): qHTS in cells in presence of CPT; AID 686979, 2013; 12% of 420,000 active; Potency, µM (doses to about 46.2 µM), without a hit: top-dose activity change, negative = growth inhibition, actives largely listed as inhibitors; chicken DT40 Tdp1-/-;hTDP1 cells + 20 nM CPT, ATP luminescence, 48 h; also: potency is read from the fitted curve at half-maximal effect; % is scaled to controls: 0 for no effect and ±100 for the full control effect; nearly all actives have a fitted effect of over 55% in size
#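 Chicken DT40 Tdp1-/- cells complemented with human TDP1, 400 cells/well, exposed to compounds plus 20 nM camptothecin for at least 48 h at 37 C; viability read as ATP content by CellTiter-Glo luminescence.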
# TDP1 cell noCPT: qHTS for Inhibitors of human tyrosyl-DNA phosphodiesterase 1 (TDP1): qHTS in cells in absence of CPT; Potency, µM (top dose mostly 46.2 µM), inactives show at the top dose activity change, negative = growth inhibition, hits mostly inhibitors; DT40 Tdp1-/- hTDP1 cells, no CPT, ATP luminescence, 48 h; 15% of 420,000 active; also: potency is read from the fitted curve at half-maximal effect; % is scaled to controls: 0 for no effect and ±100 for the full control effect; nearly all actives have a fitted effect of over 55% in size
#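 DT40 Tdp1-/-;hTDP1 cells, no CPT (DMSO vehicle only), 400 cells/well; compounds pin-transferred; ≥48 hr, 37 °C; CellTiter-Glo 30 min RT dark, luminescence read.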
# IL-1B inflam inh: qHTS for Inhibitors of Inflammasome Signaling: IL-1-beta AlphaLISA Primary Screen. AID 743279, 2014. THP-1 LPS/ATP IL-1B secretion, AlphaLISA, 16 h; active compounds read low. activity change, % at 57.5 µM. 4.7% of 360,000 active; in the data active = activity change below about -50%; inconclusive = mostly about -30% to -49%; also: % is scaled to controls: 0 for no effect and ±100 for the full control effect
#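 THP-1 cells pretreated 1 hr with compounds (up to 57.5 uM final), then stimulated with LPS (250 ng/mL final) plus ATP (1.25 mM final); secreted IL-1B measured by AlphaLISA after 16 hr, decreased signal indicating inhibition.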
# HepG2 tox: qHTS for Inhibitors of TGF-b: Cytotox Counterscreen. HepG2 CAGA-GFP viability, ATP luminescence, 18 h. Potency, µM (top dose mostly 46.1 µM), for inactives: at the highest dose activity change, negative = cytotoxicity, usual class: cytotoxic. 0.76% of 410,000 active; also: potency is read from the fitted curve at half-maximal effect
#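 HepG2 CAGA-GFP cells (1000/well, DMEM with 1% FBS) received compound, then TGF-beta at 500 pg/mL final, and were incubated 18 hours at 37 degrees C. Viability was read by CellTiter-Glo luminescence. Media-only wells were set as complete cell-killing and DMSO as no toxicity.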
# TDP1 block: qHTS Assay for Inhibitors of Tyrosyl-DNA Phosphodiesterase (TDP1). Tyrosyl-DNA phosphodiesterase 1 (Homo sapiens), Q9NUW8. recombinant TDP1, AlphaScreen DNA substrate cleavage. Potency, µM (doses to about 130 µM), for the others: at the top dose activity change, negative = inhibition, most hits filed as inhibitors. 0.28% of 350,000 active. AID 485290, 2010; also: potency is read from the fitted curve at half-maximal effect; % is scaled to controls: 0 for no effect and ±100 for the full control effect; nearly all actives have a fitted effect of over 40% in size
# Target sequence (Q9NUW8 whole entry, looked up): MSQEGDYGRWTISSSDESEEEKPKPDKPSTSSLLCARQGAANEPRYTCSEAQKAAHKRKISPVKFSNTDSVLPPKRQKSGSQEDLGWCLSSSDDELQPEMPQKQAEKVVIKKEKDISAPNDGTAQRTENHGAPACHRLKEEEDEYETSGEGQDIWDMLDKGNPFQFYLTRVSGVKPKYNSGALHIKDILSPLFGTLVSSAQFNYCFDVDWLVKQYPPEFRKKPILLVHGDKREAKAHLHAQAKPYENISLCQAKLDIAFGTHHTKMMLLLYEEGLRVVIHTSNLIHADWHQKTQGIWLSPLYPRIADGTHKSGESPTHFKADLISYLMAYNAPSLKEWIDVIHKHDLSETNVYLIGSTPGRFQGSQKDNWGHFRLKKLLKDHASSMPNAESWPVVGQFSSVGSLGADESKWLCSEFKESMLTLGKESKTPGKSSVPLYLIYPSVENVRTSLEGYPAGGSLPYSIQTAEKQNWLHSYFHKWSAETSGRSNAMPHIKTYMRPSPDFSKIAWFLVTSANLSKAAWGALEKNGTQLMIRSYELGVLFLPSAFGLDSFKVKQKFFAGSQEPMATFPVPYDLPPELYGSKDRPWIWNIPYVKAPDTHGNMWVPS
#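 Compounds were preincubated with Tdp1 (1 nM final) for 15 min at room temperature before substrate (15 nM final) started a 5 min reaction; beads (10 ug/ml final) were then added for 10 min before AlphaScreen detection.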
# TGFb SMAD3 inh: qHTS for Inhibitors of TGF-b; Potency, µM (titrated, usually from 46.1 µM), inactives show at the top dose activity, negative = inhibition, usual class: inhibitors; 1.2% of 410,000 active; HepG2 CAGA-GFP TGF-b/SMAD3 reporter, GFP fluorescence, 18 h; TGF-beta stimulated, 500 pg/mL final; also: potency is read from the fitted curve at half-maximal effect; % is scaled to controls: 0 for no effect and ±100 for the full control effect; nearly all actives have a fitted effect of over 65% in size
#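 Smad-responsive CAGA-GFP expression was quantified in HEPG2 cells exposed to compounds and 500 pg/mL final TGF-beta for 18 h at 37 degrees C; unstimulated wells defined full inhibition.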
# * = called active by the depositor; ? = inconclusive; / = no result given; [ ] = another dose, or the depositor's remark. Unless noted, calls follow the shape of the dose curve; as a rule, active = well fitted curve in the direction sought with a large enough effect; inconclusive = small, poorly fitted or top-dose-only effect, or another doubt; inactive = no such curve, though single readings can be large; an effect the other way counts as inactive or inconclusive.
SMILES,DT40 TDP1 CPT,TDP1 cell noCPT,IL-1B inflam inh,HepG2 tox,TDP1 block,TGFb SMAD3 inh
Cc1ccc(OCc2cc(C(=O)N(C)Cc3nccn3C)no2)cc1C,-20.2%,-21.5%,0.4,-4.1%,4.8%,-1.6%
CCOCCCn1c(SCC(=O)Nc2ccccc2)nc2ccccc2c1=O,?,?,-9.6,7.7%,/,1.6%
CCCCC(CC)CN1CN(CC(CC)CCCC)CC(C)(N)C1 (centres undefined),0.164µM*,0.231µM*,-19.8,5.9%,9.0%[56.1 µM],21.0%
C=C(CN(C)C)C(=O)c1ccc(C)cc1C,0.517µM*,0.581µM*,-106.7*,-104.7%,/,?
O=c1c2ccc(Cl)cc2nc(-c2ccc([N+](=O)[O-])cc2)n1O,8.2µM*,8.2µM*,101.5,-23.4%,6.3%,-9.1%
O=C(Nc1cccc(-c2nc3ncccc3o2)c1)c1cc2ccccc2o1,20.6µM*,23.1µM*,25.2,4.0%,-5.3%,-16.0%
O=C(NCc1cccs1)c1cccc2c(-c3cccnc3)coc12,?,-65.8%,?,1.1%,/,-0.4%
COc1ccc(C)cc1NC(=O)COC(=O)c1c(C)nn(-c2ccccc2)c1C,20.6µM*,11.6µM*,-3.5,-14.6%,0.7%,-9.0%
Cc1cc(O)c(/C=N/OCc2ccc(Cl)cc2Cl)c(=O)o1,14.6µM*,?,-12.2,-49.1%,2.7%,-19.0%
CN(C)S(=O)(=O)n1cc(/C=C(\NC(=O)c2ccccc2Cl)C(=O)N2CCOCC2)c2ccccc21,-9.6%,19.8%,-17.6,5.4%,0.3%,0.3%
CC(=O)NCCC(Cc1ccccc1)c1ccco1 (centres undefined),-8.6%,-6.0%,-0.8,-6.0%,4.9%,25.8%
Cc1nn(C)cc1C(C)NC(=O)c1cc(COc2cccc3cnccc23)on1 (centres undefined),10.3µM*,?,-13.5,-22.4%,3.1%,11.6%
COc1cc(C2C3=C(COC3=O)Oc3cc4c(cc32)OCO4)cc(OC)c1OC (centres undefined),0.184µM*,0.146µM*,29.1,0.1%,3.0%,?
Cc1ccc(CCNC(=O)CN(c2cc(C)cc(C)c2)S(=O)(=O)c2c(C)noc2C)cc1,-21.7%,?,-0.9,-5.1%,0.4%,-5.4%
COc1ccccc1Nc1cc2ccccc2c(=O)[nH]1,/,/,/,/,2.0%,/
COc1ccc(C(=O)Nc2ccc3ccccc3c2)c(OC)c1,?,?,-2.0,-15.6%,-0.4%,39.3%
C#CCn1c(=O)cc(C)c2ccccc21,22.1%,6.3%,61.7,-0.1%,-2.7%,7.2%
O=C1CC(c2ccco2)CC2=C1C1c3ccccc3C(=O)N1c1ccccc1N2 (centres undefined),?,23.1µM*,-94.2*,-7.5%,7.7%,?
CCOC(=O)C1CCCN(C(=O)c2ccc([N+](=O)[O-])c(C)c2)C1 (centres undefined),-10.7%,-17.6%,119.0,-0.1%,5.6%,-15.9%
CC(=O)Nc1ccc(/C=C(\C#N)C(=O)NC2CCCCC2C)cc1 (centres undefined),-0.6%,?,?,-12.0%,1.3%,2.0%
COc1ccc(-c2nc3ccccc3c(=O)n2O)cc1,-13.8%,26.0%,-22.4,2.2%,/,-12.4%
COc1cccc(NC(=O)Cn2c(=O)n(-c3ccc(C)cc3)c(=O)c3ccc(C(=O)NCc4ccco4)cc32)c1,16.4µM*,?,/,-45.1%,-2.3%,?
CCSc1nnc(-c2ccc(C)cc2)c2ccccc12,?,16.4µM*,-21.7,1.1%,0.6%,0.0%
CCOc1ccc(CCNC(=O)c2ccc(Cl)c(S(=O)(=O)N3CCOCC3)c2)cc1OCC,20.6µM*,23.1µM*,33.6,-13.9%,/,-25.2%
Cc1ccc(S(=O)(=O)N2CCCCC2)cc1NC(=O)CSc1ccc2c(c1)OCCO2,23.1µM*,?,-8.0,-38.9%,5.3%,0.0%
CN(C)CCNC(=O)c1cc2sc3ccccc3c2s1,?,23.1µM*,-70.9*,-13.2%,1.1%,-1.7%
CCOC(=O)C1=C(C)N=c2sc(=Cc3cc(Cl)c(OCC(=O)O)c(OC)c3)c(=O)n2C1c1ccccc1Cl (centres undefined),?,20.6µM*,3.4,-13.4%,/,7.4%
CCCCOC(=O)c1ccc(Nc2ncnc3c2cnn3-c2cccc(C)c2)cc1,-25.2%,-14.5%,/,-4.7%,2.6%,5.4%
CC(NCC(=O)Nc1cc(S(=O)(=O)N2CCCCCC2)ccc1Cl)c1ccccc1 (centres undefined),18.4µM*,13µM*,-9.6,-25.2%,/,?
CCn1c(NC(=O)/C=C/c2ccc(F)cc2)nc2ccccc21,?,23.1µM*,48.4,-28.1%,?,-3.6%

# Screening results from PubChem.
